Bioassay records deposited in PubChem by National Center for Advancing Translational Sciences (NCATS).
SW480 rerep: inducers of DNA re-replication in SW480 colon cancer cells | AID 624297 | 340,000 compounds, 1.8% hits | SW480 DNA re-replication, Hoechst DNA content imaging, 48 h | Potency, µM (doses to about 46.1 µM), inactives show at the top dose re-replication activation, hits mostly activators; note: % of control where 0% means no effect; nearly all actives have a fitted effect of over 55% in size
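Readout is total intensity of Hoechst-stained nuclei, excited at 405 nm and collected at 500-530 nm. Compound treatment lasted 48 hr at 37 C in 5% CO2 before staining.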
MCF10A rerep: induces DNA re-replication in MCF 10a normal breast cells; AID 624296; MCF 10A DNA re-replication, Hoechst nuclear intensity, 48 h; Potency, µM (titrated, usually from 46.1 µM), without a hit: top-dose activity, positive = re-replication, usual class: activators; 350,000 compounds, 2.9% hits; note: % of control where 0% means no effect; nearly all actives have a fitted effect of over 50% in size
KB-V1 cytotox: KB-V1 MDR subline cytotoxicity; KB-V1 MDR cells viability, CellTiter-Glo, 72 h; Potency, µM (highest dose often 46.1 µM), actives largely listed as cytotoxic; 400,000 compounds, 3.4% hits; note: % is set by controls: 0 for no effect and ±100 for the full control effect; nearly all actives have a fitted effect of over 60% in size
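Cells of the MDR subline KB-V1 are plated, dosed with compound at multiple concentrations, and incubated 72 h at 37 degrees C; CellTiter-Glo is then added and luminescence read after 10 min.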
KB-3-1 tox: KB-3-1 parental cell cytotoxicity | KB-3-1 viability, CellTiter-Glo ATP luminescence, 72 h | Potency, µM (doses to about 46.1 µM), most hits filed as cytotoxic | 400,000 compounds, 1.4% hits | AID 1347075; note: % is set by controls: 0 for no effect and ±100 for the full control effect; nearly all actives have a fitted effect of over 60% in size
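Luminescent ATP read-out (CellTiter-Glo) measures survival of drug-naive KB-3-1 cells after 72 h compound exposure at 37 °C. Titration series was screened from lowest to highest concentration, with DMSO vehicle plates as background controls.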
ELG1 DNA repair: ELG1-dependent DNA repair inhibition; HEK293T ELG1-luciferase reporter, luminescence, 16 h; DNA damage induced by 5-fluorouridine; Potency, µM (titrated, usually from 46.1 µM), for the others: top-dose activity change, negative = inhibition, most hits filed as inhibitors; 330,000 compounds, 2.3% hits; note: % is set by controls: 0 for no effect and ±100 for the full control effect; nearly all actives have a fitted effect of over 55% in size
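Step one: seed 2,000 cells per well. Step two: pin-transfer compound or DMSO alongside 5-fluorouridine. Step three: incubate 16 hr, 37 °C, 5% CO2. Step four: add ONE-Glo, wait 30 min, read luminescence.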
Active calls of the source: *; ! = not confirmed by another sample. Most compounds without a hit are left out; they make up all but 8.2% or so of the library. Calls come from the whole dose curve; as a rule, active = well fitted curve in the direction sought with a large enough effect; inconclusive = small, poorly fitted or top-dose-only effect, or another doubt; inactive = no such curve, though single readings can be large; an effect the other way counts as inactive or inconclusive. Potency is the fitted concentration of half-maximal effect.

Screening CCC1(O)CC2CN(CCc3c([nH]c4ccccc34)C(C(=O)OC)(c3cc4c(cc3OC)N(C=O)C3C(O)(C(=O)OC)C(OC(C)=O)C5(CC)C=CCN6CCC43C65)C2)C1 (stereo unspecified) returned SW480 rerep 0.164µM*, MCF10A rerep inconclusive, KB-V1 cytotox 16.4µM* and KB-3-1 tox 0.0461µM*.
`COC(=O)c1c(C(=O)OC)c(-c2cccc(Cl)c2)n2c1CS(=O)(=O)C2` gave SW480 rerep -2.7%, MCF10A rerep -2.0%, KB-V1 cytotox inactive, KB-3-1 tox inactive and ELG1 DNA repair 21.0%.
For COC(=O)c1ccccc1NC(=O)CN1CCC(n2nnc3cc(C(F)(F)F)ccc32)CC1 the results were SW480 rerep 1.3%, MCF10A rerep inconclusive, KB-V1 cytotox 4.11µM*, KB-3-1 tox inconclusive and ELG1 DNA repair inconclusive.
Screening COc1cc(/C=C/C(=O)Nc2ccc(S(=O)(=O)Nc3ncccn3)cc2)ccc1OCC#N returned SW480 rerep -4.6%, MCF10A rerep 25.4%, KB-V1 cytotox inactive and KB-3-1 tox inactive.
For CCN(C(C)=O)c1cnc(C=NNC(N)=S)c2ccccc12 the results were SW480 rerep 10.3µM*, MCF10A rerep 4.61µM*, KB-V1 cytotox 14.6µM* and KB-3-1 tox inactive.
`CCN(CC(=O)Nc1ccc2c(c1)OCCO2)C(=O)COc1ccc(C(C)=O)cc1` gave KB-V1 cytotox inactive and KB-3-1 tox inactive.
Screening CC(=O)c1ccc(S(=O)(=O)N2CCN(C(=O)CSc3ccc(F)cc3)CC2)cc1 returned SW480 rerep -1.0%, MCF10A rerep 1.5%, KB-V1 cytotox inactive, KB-3-1 tox inactive and ELG1 DNA repair -1.8%.
CC(C)CNC(=O)N1[C@H](c2cccs2)[C@@H](C)C(=O)[C@@H](C)[C@@H]1c1cccs1 was read as KB-V1 cytotox inactive and KB-3-1 tox inactive.
Screening Cc1nnc(-c2cccc(Br)c2)c2cn(-c3cccc(Br)c3)nc12 returned SW480 rerep -4.7%, MCF10A rerep inconclusive, KB-V1 cytotox 9.2µM*, KB-3-1 tox inconclusive and ELG1 DNA repair inconclusive.
COc1ccc(NS(=O)(=O)c2cc(NC(=O)C(CC(C)C)NC(N)=O)ccc2N2CCOCC2)cc1 (stereo unspecified) was read as SW480 rerep -3.8%, MCF10A rerep -11.4%, KB-V1 cytotox inactive and KB-3-1 tox inactive.
Screening FC(F)(F)c1ccc(N2CCOCC2)c(Nc2nc3ccccc3n3cnnc23)c1 returned SW480 rerep inconclusive, MCF10A rerep 23.1µM*, KB-V1 cytotox inconclusive, KB-3-1 tox inconclusive and ELG1 DNA repair inconclusive.
`CCc1cc(C(=O)Nc2ccccc2N2CCOCC2)sc1C` gave SW480 rerep -4.9%, MCF10A rerep 7.9%, KB-V1 cytotox 23.1µM*, KB-3-1 tox inactive and ELG1 DNA repair -25.8%.
For O=C(CS(=O)(=O)c1nc(-c2ccc(Cl)cc2)cn1-c1ccccc1)Nc1cccc(Cl)c1 the results were KB-V1 cytotox 16.4µM* and KB-3-1 tox 16.4µM*.
CC1(C)Cc2c(C#N)c(N3CCN(C(=O)c4ccco4)CC3)nc(-c3ccco3)c2CS1 was read as SW480 rerep inconclusive, MCF10A rerep inconclusive, KB-V1 cytotox 5.8µM*, KB-3-1 tox inactive and ELG1 DNA repair inconclusive.
Screening Cc1cc(C)c2[nH]c(=O)c(CN(CC3CCCO3)C(=S)Nc3ccccc3)cc2c1 (stereo unspecified) returned SW480 rerep -2.4%, MCF10A rerep 4.6%, KB-V1 cytotox inactive, KB-3-1 tox inactive and ELG1 DNA repair -16.3%.
Screening Nc1c(C(=O)NCc2ccc(F)cc2)c2nc3ccccc3nc2n1CCCN1CCOCC1 returned SW480 rerep 3.66µM*, MCF10A rerep inconclusive, KB-V1 cytotox inconclusive, KB-3-1 tox inconclusive and ELG1 DNA repair inconclusive.
C/C(NCCc1ccc(O)cc1)=C1/CCOC1=O was read as KB-V1 cytotox inactive and KB-3-1 tox inconclusive.
For CCn1c(=O)n(-c2ccc(F)c(Cl)c2)c(=O)c2sc3ccccc3c21 the results were KB-V1 cytotox inconclusive and KB-3-1 tox inactive.
O=C1CC(c2nnc(Cc3ccccc3Cl)o2)CN1c1ccccc1 (stereo unspecified) was read as KB-V1 cytotox inactive and KB-3-1 tox inactive.
`O=C(/C=C/c1ccc(OCCCF)cc1)Nc1ccnc(-c2cccnc2)n1` gave SW480 rerep inconclusive, MCF10A rerep 0.1%, KB-V1 cytotox inconclusive, KB-3-1 tox inactive and ELG1 DNA repair 7.3µM*.
Screening Cc1ccc(CNC(=O)Cc2coc3cc(C)cc(C)c23)cc1 returned KB-V1 cytotox inactive and KB-3-1 tox inactive.
For O=C(CSc1ccccc1F)NCC1(N2CCCCC2)CCCCC1 the results were SW480 rerep -4.9%, MCF10A rerep 10.1%, KB-V1 cytotox inactive, KB-3-1 tox inconclusive and ELG1 DNA repair inconclusive.
For Cc1ccc(S(=O)(=O)Cc2ccc(C(=O)N3CCN(c4cccc(C)c4C)CC3)o2)cc1 the results were SW480 rerep 2.59µM*, MCF10A rerep inconclusive, KB-V1 cytotox 2.91µM*!, KB-3-1 tox inactive and ELG1 DNA repair inconclusive.
`CCCCCn1c(Sc2ncccn2)nc2c1c(=O)[nH]c(=O)n2C` gave SW480 rerep -15.8%, MCF10A rerep -3.2%, KB-V1 cytotox inactive, KB-3-1 tox inactive and ELG1 DNA repair -8.3%.
`COCCCNC(=O)c1ccc2c(c1)N=C(C)c1c(C)ccc(C)c1S2` gave KB-V1 cytotox 0.0517µM* and KB-3-1 tox 0.0164µM*.
Screening Oc1ccc(-c2cnc3ccccc3n2)cc1 returned SW480 rerep -14.7%, MCF10A rerep 8.3%, KB-V1 cytotox inconclusive and KB-3-1 tox inconclusive.
Screening Cc1ccc2c(c1)cc(CN(Cc1cccnc1)C(=O)NCc1ccccc1)c1nnnn12 returned SW480 rerep 8.5%, MCF10A rerep 15.4%, KB-V1 cytotox 2.59µM*, KB-3-1 tox inconclusive and ELG1 DNA repair inconclusive.
For CCOC(=O)c1cc(C(C)(C)C)oc1CNC(=O)c1c(C)oc2c1CCCC2 the results were SW480 rerep 20.0%, MCF10A rerep 20.6µM*, KB-V1 cytotox inactive, KB-3-1 tox inactive and ELG1 DNA repair inconclusive.
For O=C(/C=C/c1cccs1)c1cc(Br)ccc1OC(=O)N1CCOCC1 the results were SW480 rerep inconclusive, MCF10A rerep inconclusive, KB-V1 cytotox inconclusive, KB-3-1 tox inconclusive and ELG1 DNA repair 16.4µM*.
O=C(CSCc1ccccc1Br)NNC(=S)NCc1ccco1 was read as SW480 rerep -0.1%, MCF10A rerep inconclusive, KB-V1 cytotox inconclusive, KB-3-1 tox inconclusive and ELG1 DNA repair -1.8%.
CN(C)S(=O)(=O)c1ccc2[nH]cc(/C=C/c3nc4ccccc4c(=O)n3-c3ccccc3)c2c1 was read as SW480 rerep 3.26µM*, MCF10A rerep inconclusive, KB-V1 cytotox inconclusive, KB-3-1 tox inactive and ELG1 DNA repair inconclusive.
